HT1080 IDH1KD tx – kills HT-1080 cells with IDH1 knockdown. HT-1080 IDH1 knockdown viability, ATP luminescence, 48 h. Potency, µM (top dose mostly 46.1 µM), hits mostly cytotoxic. actives 2% (n = 360,000)
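Assay cells: HT-1080 with IDH1 knockdown, 750 per well, RPMI/5% FBS. Exposure: 48 h at 37 °C following 2 h pre-incubation. Read: CellTiter-Glo luminescence; fitted concentration-response, curve class assigned.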
HT1080NT lethal – kills 2HG-producing HT-1080-NT fibrosarcoma cells. HT-1080-NT fibrosarcoma viability, CellTiter-Glo ATP luminescence, 48 h. Potency, µM (titrated, usually from 46.1 µM), hits mostly cytotoxic. actives 1.6% (n = 360,000);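 note: NT is the 2HG producing partner of a matched IDH1 knockdown line; nearly all actives have a fitted effect of over 55% in size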
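Luminescent CellTiter-Glo readout after 48 hours of compound exposure at 37 degrees C defined viability of HT-1080-NT cells. Activity was normalized to DMSO wells and cell-free media wells; concentration-response curves were fitted and assigned curve classes.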
TDP1 cell CPT – growth inhibition of DT40 Tdp1-/-;hTDP1 cells with camptothecin (screen for TDP1 inhibitors). chicken DT40 Tdp1-/-;hTDP1 cells + 20 nM CPT, ATP luminescence, 48 h. Potency, µM (titrated, usually from 46.2 µM), most hits filed as inhibitors. actives 12% (n = 420,000). AID 686979; note: nearly all actives have a fitted effect of over 55% in size
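Chicken DT40 Tdp1-/- cells complemented with human TDP1, 400 cells/well, exposed to compounds plus 20 nM camptothecin for at least 48 h at 37 C; viability read as ATP content by CellTiter-Glo luminescence.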
uPA surface inh – blocks generation of uPA at the cell surface; cell surface uPA generation assay, qHTS; Potency, µM (series often up to 38.3 µM), hits mostly inhibitors; actives 0.31% (n = 330,000); active = well fitted inhibition curve with a large enough effect; inconclusive = small, poorly fitted or top-dose-only effect; inactive = no such curve, though single readings can be large or run the other way; tested in mouse RAW 264.7 cells; note: nearly all actives have a fitted effect of over 55% in size
IL1B secr inh – blocks inflammasome-driven IL-1 beta release | THP-1 LPS/ATP IL-1B secretion, AlphaLISA, 16 h; stronger effect = lower value | activity change, % at 57.5 µM | actives 4.7% (n = 360,000); in the data active = activity change below about -50%; inconclusive = mostly about -30% to -49%
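THP-1 cells pretreated 1 hr with compounds (up to 57.5 uM final), then stimulated with LPS (250 ng/mL final) plus ATP (1.25 mM final); secreted IL-1B measured by AlphaLISA after 16 hr, decreased signal indicating inhibition.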
DT40 TDP1 no CPT – qHTS for Inhibitors of human tyrosyl-DNA phosphodiesterase 1 (TDP1): qHTS in cells in absence of CPT | Potency, µM (doses to about 46.2 µM), usual class: inhibitors | DT40 Tdp1-/- hTDP1 cells, no CPT, ATP luminescence, 48 h | actives 15% (n = 420,000); note: nearly all actives have a fitted effect of over 55% in size
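A cellular qHTS used chicken DT40 cells lacking endogenous Tdp1 but carrying stably transfected human TDP1. Compounds were applied without camptothecin, and cell growth kinetics were judged by ATP-dependent luminescence after ≥48 hr.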
A number is an active result; 0 = inactive; ? = inconclusive; - = no result shown; [ ] = remark or other dose. The list is not random: actives were taken first. Their share in the collection is about 19%. Unless noted, calls come from the whole dose curve; as a rule, active = well fitted curve in the direction sought with a large enough effect; inconclusive = small, poorly fitted or top-dose-only effect, or another doubt; inactive = no such curve, though single readings can be large; an effect the other way counts as inactive or inconclusive.

SMILES | HT1080 IDH1KD tx | HT1080NT lethal | TDP1 cell CPT | uPA surface inh | IL1B secr inh | DT40 TDP1 no CPT
CCC1(C)Cc2c(sc3nc(SC)n(Cc4ccccc4)c(=O)c23)CO1 (stereo not drawn) | 0 | 0 | 13µM | 0 | 0 | 13µM
Cc1cc(F)ccc1-c1cc(C(=O)NCc2cccs2)[nH]n1 | 0 | 0 | 0 | - | 0 | ?
OC(CN1CCc2ccccc2C1)c1ccccc1 (stereo not drawn) | 0 | 0 | 0 | 0 | 0 | 0
COc1ccc(/C=C(/NC(=O)c2ccc(OC)c(OC)c2)C(=O)NCCCn2ccnc2)cc1 | 0 | 0 | 0 | 0 | 0 | 0
COc1ccc(-c2cc(-c3ccc(C)cc3)n[nH]2)c(O)c1 | ? | 0 | 25.9µM | 0 | 0 | ?
COc1ccc(CC(N)c2csc(NC(=O)Nc3ccc(F)cc3)n2)cc1 (stereo not drawn) | ? | ? | 23µM | - | -65 | 13µM
CCN(C(=O)c1cc2c(=O)oc3ccc(C)cc3c2s1)c1ccccc1F | - | - | ? | - | - | 21µM
Clc1ccc(/C=C/c2ccncc2)cc1Cl | - | - | 0 | - | - | 0
O=C(Nc1cc(S(=O)(=O)N2CCOCC2)ccc1N1CCCC1)c1ccc2c(c1)S(=O)(=O)c1ccccc1C2=O | 0 | 0 | 13µM | 0 | ? | ?
COc1ccc(CN2CCC(C(=O)Nc3ccc(Oc4ccccc4)nc3)CC2)cc1F | 0 | 0 | 20.6µM | 0 | 0 | 18.4µM
COc1ccccc1C(=O)Nc1ccc(-c2cc(C(F)(F)F)nn2-c2ccccc2)cc1 | - | - | 4.1µM | - | - | 5.2µM
CCc1nn(CC(=O)N2CCC(C)CC2)c(=O)c2cc3occc3n12 | - | - | 0 | - | - | 0
CC1(C)N=C(N)NC(Nc2ccccc2)=N1 | ? | 8.2µM | ? | 0 | 0 | ?
COc1ccccc1-c1cc(C(F)(F)F)nc(S(=O)(=O)CCCC(=O)Nc2cc(C)on2)n1 | 4.1µM | 9.2µM | 0.92µM | 0 | -102 | 1µM
CC1CCN(C(=O)C2COc3ccccc3C2)CC1 (stereo not drawn) | - | - | 0 | - | - | 0
CCCC(=O)Nc1ccc(C(=O)Nc2ccc([N+](=O)[O-])cc2OC)cc1 | 0 | 0 | 0 | 0 | 0 | 0
CC1(C(=O)Nc2cccc3ncccc23)CCN1C(=O)C1(c2ccccc2)CC1 (stereo not drawn) | 0 | 0 | 0 | - | 0 | 0
COCCN1Cc2cc3cc(C)ccc3nc2SC1=Nc1ccc(OC)cc1 | 0 | 0 | ? | 0 | -52.6 | ?
CC1CCc2cc(F)ccc2N1S(=O)(=O)c1ccc(F)cc1 (stereo not drawn) | 0 | 0 | 0 | 0 | 0 | ?
c1ccc2c(Nc3nncs3)c3ccccc3nc2c1 | 0 | 0 | ? | 0 | 0 | 0
O=C(COc1cccc2c1CCNC2=O)Nc1cccc(F)c1 | 0 | 0 | ? | 0 | 0 | ?
CCC1(C)CN=C(c2ccccc2)NC1 (stereo not drawn) | 0 | 0 | 0 | 0 | 0 | 0
Cn1nc(C(=O)OCc2ccc(F)cc2)c2ccccc2c1=O | 0 | 0 | 0 | - | 0 | ?
O=C(c1ccoc1)N1CCCC(N2CCN(c3cccc(Cl)c3)CC2)C1 (stereo not drawn) | 0 | 0 | ? | 0 | 0 | 0
COc1ccc(NC(=O)c2cnc[nH]2)cc1 | - | - | 0 | - | - | ?
SMILES | HT1080 IDH1KD tx | HT1080NT lethal | TDP1 cell CPT | uPA surface inh | IL1B secr inh | DT40 TDP1 no CPT
Cc1ccc(Nc2nc(N)nc(CN3CCN(c4ccccc4)CC3)n2)cc1Cl | ? | 0 | ? | 0 | ? | 18.4µM
Cc1c2cnn(CC(=O)NCc3ccccc3)c(=O)c2c(C)n1Cc1cccc(Cl)c1 | - | - | 4.61µM | - | - | 3.26µM
O=C(NCCN1CCN(Cc2ccccc2)CC1)C1c2ccccc2C(=O)N2CCc3ccccc3C12 (stereo not drawn) | 0 | 0 | 0 | 0 | 0 | 0
COc1ccc(C(=O)c2c(C)c3cc(C)ccc3n2CC(O)CN2CCOCC2)cc1 (stereo not drawn) | 0 | 0 | ? | 0 | 0 | ?
Nc1nc2ccccc2n1CCOc1ccccc1Cl | ? | ? | ? | 0 | -80 | 26µM
COc1ccc(/C=C/C(=O)C23CC4CC(CC(C4)C2)C3)cc1CN1CCOCC1 | ? | ? | ? | 0 | -188.9 | 18.4µM
Cc1ccc(S(=O)(=O)N(C)C)cc1-n1c(SCC(=O)Nc2ccc(F)cc2Cl)nc2ccccc2c1=O | 0 | 0 | 21µM | 0 | 0 | 16µM
COc1ccc(N2CCN(C(=O)/C=C/[C@H]3O[C@@H](n4ccc(=O)[nH]c4=O)[C@H](O)[C@@H]3O)CC2)cc1 | 0 | 0 | 0 | - | 0 | 0
CC1CCCCC1NC(=O)C1CCN(c2c3c(nc4ncnn24)CCC3)CC1 (stereo not drawn) | 0 | 0 | 0 | 0 | 0 | 11.6µM
O=C(c1ccc(-n2cccc2)cc1)N1CCN(Cc2ccccc2)CC1 | 0 | 0 | ? | 0 | 0 | ?
CCn1nc(C)cc1C(=O)N1CCCC(C(=O)c2ccccc2SC)C1 (stereo not drawn) | 0 | 0 | 16µM | 0 | 0 | 18µM
O=[N+]([O-])c1cc(C(F)(F)F)ccc1Sc1nccn1Cc1ccccc1 | 0 | 0 | 0 | 0 | ? | 0
O=C(Nc1ccc(-c2cn3ccsc3n2)cc1)c1ccc(F)c(S(=O)(=O)N2CCOCC2)c1 | 0 | 0 | ? | 0 | 0 | 23µM
COc1ccccc1N1CCN(S(=O)(=O)c2c(C)[nH]c(=O)[nH]c2=O)CC1 | 0 | 0 | 0 | 0 | 0 | 0
NC(=O)[C@H]1CC2(CC(c3cccc(NC(=O)COc4ccc(Cl)cc4)c3)=NO2)CN1C(=O)CC(c1ccccc1)c1ccccc1 (stereo partly drawn) | 0 | 0 | ? | ? | ? | ?
COc1cccc(C(NC(C)=O)c2nc(-c3cccc(C#N)c3)cs2)c1 (stereo not drawn) | 0 | 0 | 29.1µM | - | -73.6 | ?
CCn1c(SCC#N)nc2c(c1=O)C1(CCCC1)Cc1ccccc1-2 | 0 | 0 | ? | 0 | 0 | 0
CCOc1ccccc1NC(=O)Cc1coc2ccc(C)cc12 | 0 | 0 | ? | 0 | 0 | 16µM
O=C(Nc1nc2ccccc2s1)C1c2ccccc2Oc2ccccc21 | 0 | 0 | 5.8µM | 0 | 0 | 16.4µM
CC(=O)Nc1cccc(-c2cc(-c3c(Cl)cccc3Cl)no2)c1 | 0 | 0 | ? | 0 | ? | ?
COc1cc(OC)cc(-c2noc([C@@H]3O[C@H](CO)[C@@H](O)[C@H]3O)n2)c1 | 0 | 0 | ? | - | 0 | ?
